# Assay results: PubChem BioAssay AID1210 (NMMLSC, 2008)
# Calls of active or inactive are those of the source.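 How the source made its calls: active means blocks over 70% of labeled estradiol binding at 10 µM, or over a set limit at 100 nM; inactive means the rest.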
# Biological target: Estrogen receptor beta (Homo sapiens) (UniProt Q92731)
# Assay: ERbeta ligand binders by competition, primary screen, cell-based, Cos7 ERbeta-GFP, flow cytometry (AID 1210);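 further: 0% = DMSO vehicle wells and 100% = complete loss of labeled estradiol signal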
# Details: fluorescent estrogen binding, stronger effect = higher value
# [1] = ligand binding inhibition, at 0.1 µM
# Chain of Estrogen receptor beta (Homo sapiens) (Q92731 whole entry, looked up): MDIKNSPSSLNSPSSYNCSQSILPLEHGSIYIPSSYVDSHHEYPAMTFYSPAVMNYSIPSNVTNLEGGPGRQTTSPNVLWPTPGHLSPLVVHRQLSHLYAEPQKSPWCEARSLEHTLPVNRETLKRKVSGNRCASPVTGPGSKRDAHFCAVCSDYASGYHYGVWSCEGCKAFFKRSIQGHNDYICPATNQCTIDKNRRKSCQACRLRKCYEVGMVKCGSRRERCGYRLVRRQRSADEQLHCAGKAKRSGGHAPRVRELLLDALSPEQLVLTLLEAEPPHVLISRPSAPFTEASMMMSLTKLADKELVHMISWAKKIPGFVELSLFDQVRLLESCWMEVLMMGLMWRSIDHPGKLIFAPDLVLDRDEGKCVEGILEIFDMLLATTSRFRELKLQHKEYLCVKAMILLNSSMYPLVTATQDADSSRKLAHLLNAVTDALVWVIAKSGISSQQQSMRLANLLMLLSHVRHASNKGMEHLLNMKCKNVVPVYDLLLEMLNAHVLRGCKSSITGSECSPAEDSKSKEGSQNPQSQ
SMILES,inhibition (at 10 µM),inhibition [1] [%]
CN1CCC(=NNC(=O)c2cn(-c3ccccc3)nc2-c2ccccc2)CC1,32% (inactive),6
COc1ccccc1-c1nnc2sc(-c3cnccn3)nn12,40% (inactive),17
O=c1cc(CSc2nnnn2-c2ccccc2)nc(Nc2ccc(F)cc2)[nH]1,0% (inactive),25
CCOC(=O)c1sc(NC(=O)c2ccc3ncsc3c2)nc1C,21% (inactive),24
Cc1ccc(Cc2cncc(O)c2)cc1S(=O)(=O)O,0% (inactive),13
O=C1NC(c2ccc(Br)cc2)Nc2sc3c(c21)CCC3 (configuration not stated),54% (inactive),50
